Assay outcomes deposited in PubChem by several laboratories.
A selection: hits, their analogues and other compounds. The true share with any hit is near 4.1%.
CHT block = human CHT choline transport inhibition. CHT-expressing cells, membrane potential dye, choline response; hits give low values. B-score at 10 µM. 310,000 compounds, 0.86% hits;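 active = B-score over 3 SD under the library average, and starting fluorescence ratio not unusually high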;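 note: choline stimulus applied at its EC90 after an EC20 pre-addition; B-score computed on integrated fluorescence ratio after choline addition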
Target sequence (Q9GZV3 whole entry, looked up): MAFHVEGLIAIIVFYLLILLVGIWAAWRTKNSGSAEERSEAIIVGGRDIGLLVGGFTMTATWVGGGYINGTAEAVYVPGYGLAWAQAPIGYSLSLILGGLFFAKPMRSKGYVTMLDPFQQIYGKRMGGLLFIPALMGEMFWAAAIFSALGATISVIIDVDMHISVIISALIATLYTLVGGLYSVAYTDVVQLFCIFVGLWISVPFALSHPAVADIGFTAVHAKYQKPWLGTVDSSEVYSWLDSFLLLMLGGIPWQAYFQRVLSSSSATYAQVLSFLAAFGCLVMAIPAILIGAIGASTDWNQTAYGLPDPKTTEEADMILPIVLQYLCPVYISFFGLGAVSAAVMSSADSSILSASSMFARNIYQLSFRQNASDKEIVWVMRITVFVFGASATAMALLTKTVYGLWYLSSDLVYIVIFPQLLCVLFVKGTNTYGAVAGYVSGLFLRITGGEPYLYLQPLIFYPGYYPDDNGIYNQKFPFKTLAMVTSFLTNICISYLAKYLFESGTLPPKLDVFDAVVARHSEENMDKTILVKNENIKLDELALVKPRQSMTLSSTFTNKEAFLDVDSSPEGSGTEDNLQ
CHT allo act = allosteric activators of human choline transporter CHT; 310,000 compounds, 0.49% hits; AID 488977; CHT-expressing cells, membrane potential dye, choline EC20; hits give high values; LV-AA mutant CHT in HEK293 cells; Q9GZV3; B-score at 10 µM;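 active = initial fluorescence not abnormally high and integrated response B-score, plate-corrected, over 3 SD above library mean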
SUMO Mot1 rescue = blocks SUMOylation pathway, rescuing yeast Mot1-301 growth; S. cerevisiae Mot1-301 growth rescue, ATP luminescence, 38.5C; percent above DMSO median, 100 means doubled; growth rescue, % at 18.8 µM; 320,000 compounds, 1% hits;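 active = every valid replicate shows activation above 250% relative to neutral control wells; inactive = the rest, any valid replicate at or below 250%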;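 note: OY570 slx delta 5 strain wells were the positive control but not used for scaling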
MEKK2 WT-MEK5 = raises or lowers MEK5 binding to wildtype human MEKK2 PB1 domain; 290,000 compounds, 1.1% hits; binding response (% of control), % at 10 µM; bead flow cytometry, Alexa488-MEK5 binding to MEKK2 WT; actives lie on both sides; Q9Y2U5; in the data active = binding response below about 67% or above about 130%
MEKK3 PB1 HTS = raises or lowers MEK5 binding to the human MEKK3 PB1 domain; Q99759; bead-based flow cytometry, Alexa488-MEK5 binding to MEKK3; actives lie on both sides; 0 = blocked by unlabeled MEK5, 100 = vehicle; binding response (% of control), % at 10 µM; 290,000 compounds, 1.4% hits; AID 1529;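 active = binding response more than 3 SD above or below the average of its plate-row segment, actives on both sides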;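 note: Alexa488 bead fluorescence after subtracting the streptavidin-only scavenger bead signal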
MEKK2 mut-MEK5 = signal of MEK5 binding to mutant human MEKK2 PB1 domain; bead flow cytometry, Alexa488-MEK5 binding to MEKK2 mutant; percent response, % at 10 µM; 290,000 compounds, 0.35% hits; in the data active = percent response above about 24%, passing the limit was not always enough
CHT inh conf = confirmation of human choline transporter CHT inhibitors | shares compounds with CHT block | CHT-expressing cells, choline membrane potential dye; LV-to-AA substituted CHT, HEK293 cells | CHT activity remaining % of control (hits give low values), % at 10 µM | 2,400 compounds, 70% hits | AID 493221;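 active = choline transporter activity left, mean of duplicates at 10 µM, below buffer-only control mean minus 3 SD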;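 note: depolarization triggered by choline at its EC90 following an EC20 pre-addition; 0% = hemicholinium-3 full block and 100% = buffer-only control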
HEK293 MPD ctr = activity in parental HEK293 cells lacking CHT; 2,400 compounds, 4% hits; membrane potential dye, choline response; active = decrease or increase beyond buffer ±3SD; membrane potential ratio readout (active if shifted either direction beyond buffer ±3SD; no single direction) at 10 µM; shares compounds with CHT block;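 note: parental cells lack the transporter so any hit is non-specific; ratio is peak minus trough fluorescence over baseline after EC90 choline challenge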
* hit, by the source's call; i = inactive; / = no result shown.

SMILES	CHT block	CHT allo act	SUMO Mot1 rescue	MEKK2 WT-MEK5	MEKK3 PB1 HTS	MEKK2 mut-MEK5	CHT inh conf	HEK293 MPD ctr
CCCCn1c(N)c(N(CCOC)C(=O)CCCc2nc3ccccc3c(=O)[nH]2)c(=O)[nH]c1=O	i	i	11	/	/	/	/	/
O=C(COC(=O)C1(c2ccc(Cl)cc2)CCCC1)Nc1ncc(C(F)(F)F)cc1Cl	i	i	7	104	99	2	/	/
CCOC(=O)c1c(S(=O)(=O)NCC(=O)NCc2cccc(C)c2)c(C)n(C)c1C	i	i	0	99	100	-4	/	/
Cc1ccc(C(C)NC(=S)NC2CCCCC2)cc1C (configuration not stated)	-12*	i	-21	102	103	-5	22%*	i
Cc1c(C(=O)N2CCCCC2CCN2CCCC2=O)oc2c(F)cccc12 (configuration not stated)	i	i	-3	102	99	2	/	/
C/C(=N\NC(=O)Cc1c(C)[nH][nH]c1=O)c1ccc(Cl)c(Cl)c1	i	i	5	99	100	-2	/	/
O=C(CCC(=O)N1CCOc2ccc(Cl)cc21)NCc1ccccc1	-6.3*	i	-9	100	102	-2	i	i
Cc1ccc(NS(=O)(=O)c2cccc(C(=O)NCC(c3ccco3)N3CCCCC3)c2)cc1 (configuration not stated)	-13*	i	-17	112	103	6	2.4%*	i
CCOC(=O)Cc1nnc(Nc2cc(C)ccc2C)c2ccccc12	i	i	856	103	113	4	/	/
CC(NC(=O)NC1CCCCC1)c1ccc2c(c1)OCO2 (configuration not stated)	-6.7*	i	14	87	89	-7	66%*	i
C[C@H](CCC(=O)O)[C@H]1CC[C@H]2[C@@H]3[C@H](O)C[C@@H]4C[C@H](O)CC[C@]4(C)[C@H]3CC[C@]12C	i	i	11	/	/	/	/	/
Cc1ccsc1CNC12CC3CC(CC(C3)C1)C2	-6.6*	i	25	104	103	-8	14%*	-13*
COc1cccc(CNc2ccc(N3CCC(C)CC3)cc2)c1OC	-5.4*	i	15	103	105	0	54%*	i
COc1ccc(S(=O)(=O)N2CCC(C(=O)N3CCc4ccccc4C3)CC2)cc1	-5.8*	i	-16	102	100	8	49%*	i
Cc1ccc2nc(-c3ccc(NC(=S)NCCC(C)C)cc3)sc2c1	i	i	2	92	92	-2	/	/
CCN(CC)C(=O)c1ccc(COc2ccccc2Br)o1	-8.2*	i	-6	102	100	3	58%*	i
COc1ccc(Cl)cc1S(=O)(=O)NCCCn1ccnc1	i	i	2	118	106	4	/	/
COc1ccc(C2C(O)C(c3c[nH]c4ccccc34)=NN2C(=O)CCl)cc1 (configuration not stated)	i	i	8	97	101	2	/	/
CN(/N=C/c1ccc([N+](=O)[O-])o1)c1ccccc1	-5.7*	i	18	98	102	-3	50%*	i
O=C(CCc1ccc(S(=O)(=O)N2CCOCC2)cc1)N1CCc2ccccc2C1	-5.8*	i	1	82	81	-13	66%*	i
CCOC(=O)/C(C#N)=C/c1cc2cc(C)c(C)cc2nc1Cl	i	i	-28	97	101	0	/	/
COc1ccc(C(=O)N(C)C2CCCc3ccccc32)cc1OC1CCN(C(C)C)CC1 (configuration not stated)	-10*	i	2	112	108	11	15%*	i
Cc1ccc(CNC(=O)c2ccc(Br)o2)cc1	i	i	8	99	98	1	/	/
